High-throughput results deposited in PubChem by National Center for Advancing Translational Sciences (NCATS).
HP1b binding inh = blocks HP1-beta chromodomain binding to methylated histone tails; P83916; AlphaScreen HP1-beta / biotin-H3K9me3 peptide binding; Potency, µM (highest dose often 114 µM), without a hit: at the top dose activity change, negative = inhibition, actives largely listed as inhibitors; actives 0.56% (n = 390,000); AID 540317; also: potency is read from the fitted curve at half-maximal effect; nearly all actives have a fitted effect of over 70% in size
Target sequence (P83916 whole entry, looked up): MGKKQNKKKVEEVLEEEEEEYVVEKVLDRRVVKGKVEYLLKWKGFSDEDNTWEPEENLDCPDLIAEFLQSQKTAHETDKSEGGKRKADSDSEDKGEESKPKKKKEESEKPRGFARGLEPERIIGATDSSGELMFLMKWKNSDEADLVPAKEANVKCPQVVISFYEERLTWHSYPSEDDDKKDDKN
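Compound inhibition of the preformed complex between 50 nM HP1-beta and 50 nM biotinylated H3K9me3 peptide was read by AlphaScreen. Buffer was PBS pH 7.4 with 0.01% Tween-20. Incubations ran 30 min at room temperature, with 10 ug/mL donor/acceptor beads.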
TDP1 block = blocks human tyrosyl-DNA phosphodiesterase 1 | Q9NUW8 | recombinant TDP1, AlphaScreen DNA substrate cleavage | Potency, µM (series often up to 130 µM), for the others: at the highest dose activity change, negative = inhibition, most hits filed as inhibitors | actives 0.28% (n = 350,000) | AID 485290; also: potency is read from the fitted curve at half-maximal effect; % is scaled to controls: 0 for no effect and ±100 for the full control effect; nearly all actives have a fitted effect of over 40% in size
Target sequence (Q9NUW8 whole entry, looked up): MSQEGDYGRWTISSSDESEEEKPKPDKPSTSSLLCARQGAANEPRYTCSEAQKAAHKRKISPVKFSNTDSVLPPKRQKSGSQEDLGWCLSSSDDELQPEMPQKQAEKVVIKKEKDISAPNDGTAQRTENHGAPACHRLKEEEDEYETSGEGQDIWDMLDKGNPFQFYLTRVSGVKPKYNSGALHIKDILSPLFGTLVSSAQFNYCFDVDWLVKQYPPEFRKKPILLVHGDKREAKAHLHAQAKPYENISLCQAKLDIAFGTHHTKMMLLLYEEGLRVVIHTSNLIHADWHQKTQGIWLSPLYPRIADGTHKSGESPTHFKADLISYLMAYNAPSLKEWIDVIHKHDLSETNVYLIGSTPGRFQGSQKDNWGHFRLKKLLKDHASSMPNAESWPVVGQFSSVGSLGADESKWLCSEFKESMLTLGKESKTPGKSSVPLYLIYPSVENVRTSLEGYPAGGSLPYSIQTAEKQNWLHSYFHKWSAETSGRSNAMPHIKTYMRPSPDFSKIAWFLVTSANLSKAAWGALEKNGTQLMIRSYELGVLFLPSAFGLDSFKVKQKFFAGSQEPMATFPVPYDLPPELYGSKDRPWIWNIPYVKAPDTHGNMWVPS
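E. coli-derived human Tdp1, 1 nM final. Cpd preinc 15 min RT; substrate 15 nM final, 5 min RT; AS bead mix 10 ug/ml final, 10 min RT. Signal loss = tyrosine-FITC cleavage. No-enzyme wells = max signal.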
Six1-Eya2 blk = blocks human Six1 binding to Eya2; Q15475+O00167; activity change, % (no concentration beside the values); AID 651725; AlphaScreen GST-Six1/His-Eya2 binding, biochemical; active compounds read low; actives 0.56% (n = 360,000); in the data active = activity change below about -65%; inconclusive = mostly about -30% to -63%; also: % is scaled to controls: 0 for no effect and ±100 for the full control effect
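GST-Six1 + His-Eya2 (5X stock: 250/500 nM); Tris pH 8.0, 300 mM NaCl, 0.05% BSA, 0.02% Tween 20; GSH donor/Ni acceptor beads; 1 h 37 °C dark; AlphaScreen readout.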
CtBP-E1A inh = blocks the CtBP interaction with E1A; activity change, % (no concentration beside the values); actives 0.49% (n = 340,000); AlphaScreen GST-E1A/His-CtBP binding, 1536-well; active compounds read low; AID 651724; in the data active = activity change below about -65%; inconclusive = mostly about -30% to -63%; also: % is scaled to controls: 0 for no effect and ±100 for the full control effect
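In 5 uL wells, 23 nL compound meets equimolar GST-E1A and His-CtBP (5X stock 125 nM each) for 2 h, 37 °C. Beads (5X, 50 ug/mL) then 1 h, 37 °C, dark.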
BAZ2B inh = BAZ2B (human) inhibition | Q9UIF8 | AlphaScreen BAZ2B-H3K14Ac peptide displacement | Potency, µM (series often up to 114 µM), for the others: at the highest dose activity change, negative = inhibition, actives largely listed as inhibitors | actives 4.4% (n = 360,000) | AID 504333; also: potency is read from the fitted curve at half-maximal effect; % is scaled to controls: 0 for no effect and ±100 for the full control effect; nearly all actives have a fitted effect of over 60% in size
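BAZ2B (50 nM) with biotin-H3(5-23)K14Ac peptide (50 nM) in PBS pH 7.4, 0.01% Tween-20, preformed 30 min, then compound 30 min at room temperature; top concentration 110uM. AlphaScreen streptavidin donor/nickel chelate acceptor beads (10 ug/mL final), 20 min dark, signal read.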
JMJD2A Tudor = blocks the human JMJD2A Tudor domain; AlphaScreen JMJD2A-Tudor / H3K4me3 peptide binding; Potency, µM (top dose mostly 114 µM), for the others: top-dose activity change, negative = inhibition, hits mostly inhibitors; O75164; actives 4.4% (n = 390,000); also: potency is read from the fitted curve at half-maximal effect; % is scaled to controls: 0 for no effect and ±100 for the full control effect; nearly all actives have a fitted effect of over 50% in size
JMJD2E inh = JMJD2E (human) demethylase inhibition, confirmation; actives 93% (n = 140); Recombinant JMJD2E, FDH-coupled NADH fluorescence (FDH is formaldehyde dehydrogenase); shares compounds with JMJD2A Tudor; AID 2677; Potency, µM (doses to about 56.8 µM), for the others: top-dose activity change, negative = inhibition, hits mostly inhibitors
FDH inh = blocks Pseudomonas putida formaldehyde dehydrogenase, flagging JMJD2E artifacts; shares compounds with JMJD2A Tudor; FDH enzyme assay, NADH fluorescence kinetic; Potency, µM (series often up to 56.7 µM), for inactives: at the highest dose activity, negative = inhibition, usual class: inhibitors; actives 10% (n = 140)
G9a confirm = confirmation of human histone methyltransferase G9a inhibitors; shares compounds with JMJD2A Tudor; G9a H3K9 monomethylation, AlphaScreen, 2 h; Potency, µM, hits mostly inhibitors; actives 89% (n = 370); AID 588344; also: potency is read from the fitted curve at half-maximal effect; nearly all actives have a fitted effect of over 65% in size
Starred values were filed as active, the others as inactive; ? = inconclusive; nt = no result given; [ ] = remark or other dose. Rows were chosen to be rich in hits. Some 5.3% of all compounds tested hit in one or more screens of this group. Unless noted, calls follow the shape of the dose curve; as a rule, active = well fitted curve in the direction sought with a large enough effect; inconclusive = small, poorly fitted or top-dose-only effect, or another doubt; inactive = no such curve, though single readings can be large; an effect the other way counts as inactive or inconclusive.

SMILES	HP1b binding inh	TDP1 block	Six1-Eya2 blk	CtBP-E1A inh	BAZ2B inh	JMJD2A Tudor	G9a confirm	others
COc1ccc(N2CCC(CNC(=O)Nc3ccc(C)c(C)c3)C2)cc1 (stereo unspecified)	?	9.2%	?	-3.6	39.8µM*	25.1µM*	2.52*
COc1ccc(CN2CCc3c([nH]c4ccccc34)C2)cc1Br	-22.5%	nt	-1.8	nt	14.1µM*	20µM*	5.02*
Cc1ccc(C(=O)OCCN(C)Cc2ccccc2)cc1	36.0%	3.7%	7.1	nt	-12.1%	-7.5%	nt
COCC(=O)Nc1ccc(N(C)C)cc1	26.8%	6.8%	-1.6	-1.8	3.4%	-10.8%	3.17*
CCn1c(CN2CCCCC2)nc2cc(NC(=O)c3cc(OC)c(OC)c(OC)c3)ccc21	56.9%	1.6%	nt	nt	-20.0%	-7.9%	nt
COc1ccc(N2CCC(CNC(=O)Nc3ccc(OC)cc3OC)C2)cc1 (stereo unspecified)	-78.0%	6.4%	?	-18.9	39.8µM*	44.7µM*	2.51*
Cc1ccc(NC(=O)CC2SC3=NCCCN3C2=O)c(C)c1 (stereo unspecified)	3.7%	2.3%	-11.7	-2.4	2.1%	19.9%[11.4 µM]	4.47*
Cc1cc(C)c2c(c1)/C(=N/NC(=O)c1ccc(O)cc1)CCC2	-4.1%	5.0%	-4.3	13.2	-9.8%	-13.8%	nt
CCOC(=O)N1CCc2c(sc3c2c(=O)n(-c2ccc(F)cc2)c(=O)n3CC(=O)c2ccccc2)C1	27.5%	6.4%	nt	nt	-15.4%	-8.3%	nt
CN(C)c1ccc(NC(=O)COC(=O)CCC(=O)c2ccc(F)cc2)cc1	-1.9%	8.5%	-15.9	-15.9	?	?	7.08*
O=C1CC(c2ccccc2)Cc2[nH]c(=O)c(-c3nc(-c4ccc(F)cc4)cs3)cc21 (stereo unspecified)	30.6%	-5.5%	nt	nt	12.6µM*	22.4µM*	2.51*
O=C(NCCN1CCOCC1)NC1(C(F)(F)F)Oc2ccccc2O1	47.0%	1.0%	3.0	5.6	9.3%	-2.1%	?
COc1cc(OC)c(NC(=O)c2nn(-c3ccc(C)cc3)c(=O)c3c2c2ccccc2n3C)cc1Cl	9.4%	0.0%	nt	nt	nt	-16.3%	nt
CC1Cc2cc(S(=O)(=O)CCC(=O)NCc3ccccc3Cl)ccc2N1C(=O)C1CC1 (stereo unspecified)	42.5%	0.0%	nt	nt	-2.9%	10.7%	nt
Cc1cc(Nc2ccccc2)nc(-c2ccccc2O)n1	118.0%	-4.7%	2.1	1.9	42.0%	28.7%	nt
COc1ccc(N2CCN(Cc3nc(N)nc(Nc4ccc(C)c(Cl)c4)n3)CC2)cc1	-48.4%	14.3%	?	?	25.1µM*	35.5µM*	7.08*
COc1ccc(C(=O)COC(=O)CN2CC(=O)Oc3ccccc32)cc1Br	-6.5%	?	-93.0*	-92.8*	25.1µM*	35.5µM*	25.1*
CCCN1C(=O)c2cc(C(=O)NC3CCCCCC3)ccc2C1O (stereo unspecified)	16.6%	7.6%	7.0	-9.5	-0.5%	-6.9%	nt
CCOC(=O)N1CCc2c(sc(NCc3cccs3)c2C(=O)Nc2cc(OC)ccc2OC)C1	?	11.4%	nt	nt	-38.0%	3.16µM*	1.15*
CN(C)c1ccc(NC(=O)CCCc2ccccc2)cc1	?	6.8%	-18.2	-11.7	44.7µM*	?	2.52*
Cc1cccc(C)c1OCC(=O)Nc1c(C(=O)c2ccccc2)oc2ccccc12	62.9%	2.1%	nt	nt	24.2%	36.8%	nt
COc1cccc(-c2nnc3sc(CN4CCCCC4)cn23)c1	19.1%[57 µM]	2.2%	nt	nt	-38.3%	-7.4%	nt
COc1ccc(C(=O)N/N=C/c2ccc(OC)c(CN3CCCc4ccccc43)c2)cc1	-2.2%	5.5%	?	?	?	?	nt
Cc1nc(C)c(CCNS(=O)(=O)c2ccc(C)c(C)c2)s1	29.5%[57 µM]	3.3%	nt	nt	0.7%	-10.0%	nt
CCN(CC)c1ccc(NC(=O)CN2CCN(CC(=O)Nc3ccccc3F)CC2)cc1	-27.8%	9.1%	-23.7	-8.4	?	?	6.31*
SMILES	HP1b binding inh	TDP1 block	Six1-Eya2 blk	CtBP-E1A inh	BAZ2B inh	JMJD2A Tudor	G9a confirm	others
COc1ccc(Cl)cc1NC(=O)N1CCN(Cc2cc(=O)n3nc(-c4ccccc4)sc3n2)CC1	25.7%[57 µM]	8.1%	nt	nt	4.9%	4.2%	nt
CCOc1ccc(NC(=O)CSc2oc(-c3ccc(C)cc3)nc2S(=O)(=O)c2ccc(C)cc2)cc1	23.1%	8.8%	nt	nt	?	-30.7%	nt
Cc1ccc(C)c(N2CCN(S(=O)(=O)c3ccc4c(c3)C(C)(C)C(=O)N4C)CC2)c1	34.9%	nt	-4.2	-11.9	?	-22.5%	nt
Cc1nc2ccc(S(=O)(=O)NC(C(=O)NCc3ccc(Cl)cc3)C(C)C)cc2s1 (stereo unspecified)	54.5%	11.5%	nt	nt	-12.6%	-4.6%	nt
CCOC(=O)N1CCc2c(sc(NCc3cccs3)c2C(=O)Nc2ccc(OC)cc2OC)C1	-18.6%	10.4%	nt	nt	?	3.16µM*	3.63*
COc1ccc(N2CCC(CNS(=O)(=O)c3cccc(C(F)(F)F)c3)C2)cc1 (stereo unspecified)	?	14.4%	-27.8	-24.4	10µM*	39.8µM*	0.448*
COCc1cc(CN2CCCC2)c(O)c2ncccc12	26.6%	10.4%	-91.3*	-93.9*	3.16µM*	8.91µM*	nt	JMJD2E inh=7.94µM*;FDH inh=-25.0%
CCc1ccc(NC(=O)NCC2CCN(c3ccc(OC)cc3)C2)cc1 (stereo unspecified)	3.6%	2.5%	-14.7	-11.4	-36.2%	-33.8%	0.893*
O=C(CSc1ncn[nH]1)c1cccc([N+](=O)[O-])c1	12.1%	0.6%	6.1	-11.1	-9.2%	28.2µM*	nt	JMJD2E inh=10µM*;FDH inh=0.891µM*
COc1cccc(CNC(=O)Cn2c(=O)ccc3cc(S(=O)(=O)N4CCC(C)CC4)ccc32)c1	9.3%[57 µM]	4.4%	nt	nt	-26.6%	-21.0%	nt
COC(=O)Cc1sc(-c2ccccn2)nc1-c1ccccc1	?	6.3%	11.5	nt	9.6%	-26.2%	5.02*
COc1ccc(NC(=O)Nc2nnc(N(C)C3CCCCC3)s2)c(OC)c1	47.3%	5.7%	nt	nt	0.6%	-5.3%	nt
Cc1c(C(=O)N(C)C)sc2c1c(=O)n(-c1ccc(Cl)c(Cl)c1)c(=O)n2CC(=O)Nc1ccc(Br)cc1F	51.2%	5.4%	nt	nt	-1.2%	-16.3%	nt
